Assays:
Experiment in all cases: PBM binding z-score (relative to random genomic background probes); higher = stronger binding; sequences stand for … in GC…GCGATTGACAGCGTAGAATGAAGG
[1] = system: FXR:RXRa (NR concentration 270 nM, RXRa partner concentration 90 nM)
In short: (§1)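 The probes on custom Agilent 4×180K protein-binding microarrays were double-stranded, with 34-nt variable regions bearing direct-repeat seeds, single-nucleotide variants, half-site ablations and random human genomic background sequences. Incubation lasted 1 h with ligand-free nuclear receptor dimers in PBS pH 7.4, 2% milk, 0.02% Triton X-100, 1 mM DTT, 0.2 mg/mL BSA and 0.4 mg/ml salmon testes DNA. Antibodies against each partner (one per run) detected bound dimers, and fluorescence scans were regression-normalized. Binding z-scores take the random background probes as reference.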

[2] = system: LXRa:RXRa (NR concentration 270 nM, RXRa partner concentration 90 nM)
In short: as §1

[3] = system: LXRa homodimer (NR concentration 270 nM)
In short: as §1

[4] = system: LXRb:RXRa (NR concentration 270 nM, RXRa partner concentration 90 nM)
In short: as §1

[5] = system: LXRb homodimer (NR concentration 270 nM)
In short: as §1

[6] = system: PPARa:RXRa (NR concentration 270 nM, RXRa partner concentration 90 nM)
In short: as §1

[7] = system: PPARg:RXRa (NR concentration 180 nM, RXRa partner concentration 90 nM)
In short: as §1

[8] = system: PPARg:RXRa 270nM:90nM, anti-RXR (NR concentration 270 nM, RXRa partner concentration 90 nM)
In short: as §1

[9] = system: PPARg:RXRa 30nM:10nM, anti-RXR (NR concentration 30 nM, RXRa partner concentration 10 nM)
In short: as §1

[10] = system: PPARg:RXRa 90nM:30nM, anti-RXR (NR concentration 90 nM, RXRa partner concentration 30 nM)
In short: as §1

[11] = system: PPARg:RXRa DBDmut IVT, anti-RXR (DBD mutation: RXRa K156A/R161A, NR concentration 270 nM, RXRa partner concentration 90 nM)
In short: as §1

[12] = system: PPARg:RXRa IVT, anti-PPARg (NR concentration 270 nM, RXRa partner concentration 90 nM)
In short: as §1

[13] = system: PPARg DBDmut:RXRa IVT, anti-PPARg (DBD mutation: PPARg1 K132A/R137A, NR concentration 270 nM, RXRa partner concentration 90 nM)
In short: as §1

[14] = system: PPARg DBDmut IVT, anti-PPARg (DBD mutation: PPARg1 K132A/R137A, NR concentration 270 nM)
In short: as §1

[15] = system: PPARg homodimer (NR concentration 180 nM)
In short: as §1

[16] = system: PXR:RXRa (NR concentration 270 nM, RXRa partner concentration 90 nM)
In short: as §1

[17] = system: PXR homodimer (NR concentration 270 nM)
In short: as §1

[18] = system: RARa:RXR (NR concentration 270 nM, RXRa partner concentration 90 nM)
In short: as §1

[19] = system: RARa homodimer (NR concentration 270 nM)
In short: as §1

[20] = system: RARb:RXRa (NR concentration 270 nM, RXRa partner concentration 90 nM)
In short: as §1

Sequence	PBM binding z-score [1]	PBM binding z-score [2]	PBM binding z-score [3]	PBM binding z-score [4]	PBM binding z-score [5]	PBM binding z-score [6]	PBM binding z-score [7]	PBM binding z-score [8]	PBM binding z-score [9]	PBM binding z-score [10]	PBM binding z-score [11]	PBM binding z-score [12]	PBM binding z-score [13]	PBM binding z-score [14]	PBM binding z-score [15]	PBM binding z-score [16]	PBM binding z-score [17]	PBM binding z-score [18]	PBM binding z-score [19]	PBM binding z-score [20]
ACTATTAGTCGACTTAGGGCAACCGATACGACGC	-0.365	-0.211	-0.355	-0.374	0.47	-0.446	0.825	0.138	0.0617	0.0451	0.19	0.646	0.629	1.12	-0.309	-0.188	-0.351	0.128	-0.494	0.711
TAGCCTAGGTCATTCAGGGGCCAGTCTAGAAAGC	4.72	3.65	0.514	2.84	0.819	3.29	1.75	2.25	-0.0756	1.15	1.37	2.68	0.235	0.0209	2	2.58	-0.494	3.47	-0.518	3.75
TCTGCTAGGTCAGTTGCTCAGCTAACGAGCTGCC	0.259	0.241	-0.836	-0.204	-0.131	0.67	-0.489	1.14	0.796	1.19	2.23	2.17	-0.136	0.103	-0.987	-0.163	-1.12	-0.122	-1.62	2.9
CCTACTGGGCCGTCAGGTCATTGATATCAACGTT	1.31	0.772	0.809	1.21	-0.585	1.71	0.704	1.92	0.179	1.15	1.17	2.14	-0.782	-0.667	0.741	1.33	0.502	1.53	0.0542	1.66
TGAATGAGGTTATAAGATAAGGGAACGTTGCAAA	1.34	1.2	-0.153	0.988	0.119	2.45	1.43	1.62	0.912	1.51	0.589	1.42	1.45	0.957	0.436	0.669	0.0149	1.32	-0.0101	1.04
TAGCCTAGGTCATTCAGGGGCCTGTATAGAAAGC	4.5	3.47	0.422	2.66	0.91	3.5	2.01	2.08	0.363	1.19	1.43	2.65	-0.0905	-0.0908	0.863	1.75	-0.488	2.51	-0.792	3.52
TAGCCTACGTCAGATCGGGCCAGTATACGCTATA	-0.48	-0.971	-0.851	-1.01	-0.669	-0.78	0.214	-0.86	-0.34	-0.771	-1.07	-0.466	-1.21	0.256	-1.51	-0.718	-1.22	-0.618	-1.02	-0.507
